Measured values taken from PubChem BioAssay (NCI).
About 79,000 compounds went through this panel and 15% of them were active in at least one assay; those are over-represented in the sample as a whole. No stated cut-off is given here; in the data, active means growth inhibition above about 70%; inactive means the rest.

Tests used:
[1] = NCI Yeast Anticancer Drug Screen. Data for the rad50 strain (AID 155);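 further: 0% = growth of vehicle-only cultures of the same strain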; conditions: S. cerevisiae rad50 strain growth inhibition; at 50.0 µM; active compounds read high
Method in brief: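 Cells are treated with compound, grown, and their growth is then scored against vehicle-only cultures of the same repair-deficient yeast strain.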

[2] = NCI Yeast Anticancer Drug Screen. Data for the mec2-1 strain (AID 157); conditions: S. cerevisiae mec2-1 strain, at 50.0 µM, active compounds read high
Method in brief: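 mec2-1 yeast strain, carrying an alteration in DNA damage repair or cell cycle control, was exposed to compounds; growth inhibition was measured relative to vehicle-treated controls.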

[3] = NCI Yeast Anticancer Drug Screen. Data for the sgs1 mgt1 strain (AID 161);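 further: 0% = growth of cultures given vehicle only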; conditions: S. cerevisiae sgs1 mgt1 strain, at 50.0 µM, active compounds read high
Method in brief: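 This yeast growth screen uses a strain with defined DNA-repair lesions; compound-treated growth is compared with vehicle-treated growth.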

[4] = NCI Yeast Anticancer Drug Screen. Data for the cln2 rad14 strain (AID 165);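 further: 0% = growth equal to vehicle treated cultures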; conditions: S. cerevisiae cln2 rad14 strain, at 50.0 µM, active compounds read high
Method in brief: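 Yeast carrying cln2 and rad14 alterations (cell cycle control and DNA damage repair) were exposed to compounds. Growth inhibition was measured against vehicle-treated controls.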

[5] = NCI Yeast Anticancer Drug Screen. Data for the mlh1 rad18 strain (AID 175); conditions: S. cerevisiae mlh1 rad18 strain growth inhibition; at 50.0 µM; active compounds read high
Method in brief: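 Growth inhibition of the yeast strain was measured after compound exposure and expressed relative to vehicle-treated controls. The strain carries defined defects in DNA damage repair.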

[6] = NCI Yeast Anticancer Drug Screen. Data for the bub3 strain (AID 167); conditions: S. cerevisiae bub3 mutant strain, at 50.0 µM, active compounds read high
Method in brief: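 Part of a panel of yeast mutants defective in DNA damage repair or cell cycle regulation. Each strain is grown with compound, and inhibition is calculated relative to solvent-treated cultures.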

Measured: growth inhibition

N#CC1(C#N)C2CCCCC23OC(=N)C1(C#N)C(c1ccco1)O3 (centres undefined)
inactive: [1] 15.8% | [2] 19.7% | [3] -29.2% | [4] -17.1% | [5] -25.4%

COC(=O)c1nc(Br)cnc1N
inactive: [1] 8.05% | [2] -8.4% | [3] 2.1% | [6] 4% | [5] -0.45%

COc1cc([C@H]2OC[C@@H]3C(c4cc(OC)c5c(c4)OCO5)OC[C@H]23)cc(OC)c1OC (some centres undefined)
inactive: [1] -8.65% | [2] -34.6% | [3] -26.9% | [4] 21% | [5] -53.1%

O=S(=O)(O)c1cc(O)c2c(O)cc(S(=O)(=O)O)cc2c1
inactive: [1] -0.75% | [2] -20.1% | [3] -21.2% | [6] -8.1% | [5] -4.7%

CC(=O)[C-](C(C)=O)c1ccccc1.CC(=O)[C-](C(C)=O)c1ccccc1.CC(=O)[C-](C(C)=O)c1ccccc1.[Cl-].[Zr+4]
inactive: [1] 27.4% | [2] 28.8% | [3] 0.35% | [6] 14.8% | [5] 1.65%

Cc1ccc(NC2=N/C(=C/c3ccccc3)C(Cl)=N2)cc1
inactive: [1] -10.1% | [2] -30.6% | [3] 16.9% | [4] 10.9% | [5] -51%

CCOC(=O)c1cc(C)nc2c1c(=O)n(-c1ccccc1)c(=O)n2CCCCN1CCN(c2ncccn2)CC1
inactive: [1] 9.75% | [2] -32.4% | [3] 12.2% | [4] 7.45% | [5] -38.5%

C[C@@H]1C[C@@H]2OC(=O)[C@]3(C)[C@H]2[C@@H](OC3(C)O)[C@]2(C)C(=O)C=C[C@@H]12 (some centres undefined)
inactive: [1] -27.6% | [2] -45.6% | [3] -40.4% | [4] -12.7% | [5] -35.5%

Cc1ccc(OCC2OC(n3cnc4c(Cl)nc(Cl)nc43)CC2Oc2ccc(C)cc2)cc1 (centres undefined)
inactive: [1] -20.4% | [2] -21.6% | [4] 7.45% | [6] 27.4% | [5] -33.5%

CC1(c2ccc3ccccc3c2)CCC(=O)O1 (centres undefined)
inactive: [1] -2.75% | [2] -30% | [5] -4.8%

N/N=C(\C(=O)Nc1ccc([N+](=O)[O-])cc1)C(C1=Nc2cc([N+](=O)[O-])ccc2NC1)[N+](=O)[O-] (centres undefined)
inactive: [1] 34.7% | [2] 11.7% | [4] -41.5% | [6] 5% | [5] 16.9%

COc1ccc2c(c1C)CN1CCc3cc4c(cc3C1=C2)OCO4
inactive: [1] 23.1% | [2] 17.4% | [5] 61.1%

N#CC(=S)Nc1ccc(F)cc1
inactive: [1] 20.2% | [2] 26.1% | [4] -17.8% | [6] 10.9% | [5] -5.8%

C=C1C(=O)OC2CC(C)C3(O)CCC(=O)C3(C)CC12 (centres undefined)
inactive: [1] -14.8% | [2] -24.9% | [4] 4.45% | [6] -18.4% | [5] -33.5%

CCCCCCC(=O)C(CCCC)(C(=O)OCC)C(=O)OCC
inactive: [1] 0.4% | [2] -9.4% | [5] 7.35%

COC(=O)C(=O)C(C(=O)C(=O)Nc1nc2ccc(C)cc2s1)c1nc2ccc([N+](=O)[O-])cc2[nH]c1=O (centres undefined)
inactive: [1] 56.1% | [2] 15.4% | [4] -30.6% | [6] 26.1% | [5] 20.2%

CC(C)C1OC(N)=C(C#N)C1(C#N)C#N (centres undefined)
inactive: [1] 8.9% | [2] 27% | [4] -11.8% | [5] -38.6%

CNc1nc2c(C)ccc3[nH]c(N(C)C)nc3c-2n1
inactive: [1] 14.2% | [2] -32.8% | [4] 8.1% | [6] 4.65% | [5] -10.9%

Cc1ccc(NC(=O)/C=C/C(=O)O)c(NC(=O)/C=C/C(=O)O)c1
inactive: [1] 4.8% | [2] -1.15% | [5] 28.8%

O=C(O)CCCC(=O)Nn1c(Cc2ccc(Cl)cc2)n[nH]c1=O
inactive: [1] 7.75% | [2] -13.1% | [4] -6.3% | [6] -7.15% | [5] -1.85%

COc1ccc2c(c1)N(C(C)=O)CN1C(=O)CCC21 (centres undefined)
inactive: [1] -10.4% | [2] 1.25% | [4] 21.8% | [5] -66%

CC(C)/C(Cl)=N/OC(=O)Nc1cccc(C(F)(F)F)c1
inactive: [1] 35.7% | [2] 38.3% | [4] 24.8% | [6] 65.5% | [5] -91.7%

COc1ccccc1-c1n[nH]c(-c2ccccc2O)n1
inactive: [1] 31.7% | [2] -24.1% | [4] -10.7% | [5] -54.1%
